# From the supplement of paper PMC3342239
# Where a name gives a salt, the structure may show the parent alone.
# System: Saccharomyces cerevisiae
# Test: fraction of cells in G1 phase (DNA content, flow cytometry); higher = more cells with unreplicated DNA (G1 delay)
# Settings: temperature: 30 C; YPD; JTY2953 pdr5 snq2 (sensitized); drug added to: cultures diluted from stationary phase; 6-7 h
# Procedure, shortened: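 For the G1 fraction, the Dean-Jett-Fox G1 peak area was divided by the sum of the G1 and G2/M areas. S. cerevisiae in YPD at 30°C received library drugs and was fixed 6–7 h later for sensitized JTY2953 (diluted 1∶200 from overnight, final 20 µg/ml), 6 h later for dividing JTY2953, or 4.33 h later for BY4741. Fixed cells were stained with SYTOX Green and 10,000 events recorded by flow cytometry.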
row,SMILES,fraction of cells in G1 phase
1,CN[C@@H]1[C@H](O[C@H]2[C@H](O[C@H]3[C@H](O)[C@@H](O)[C@H](N=C(N)N)[C@@H](O)[C@@H]3N=C(N)N)O[C@@H](C)[C@]2(O)C=O)O[C@@H](CO)[C@H](O)[C@H]1O [Streptomycin sulfate] (34.3888 µM),0.478
2,O=C(O)COCCN1CCN(C(c2ccccc2)c2ccc(Cl)cc2)CC1 (configuration not stated) [Cetirizine 2HCl] (43.3088 µM),0.492
3,O=C(CCCCCCC(=O)Nc1ccccc1)NO [Vorinostat] (75.6716 µM),0.482
4,CC(C)[N+]1(C)[C@@H]2CC[C@H]1CC(OC(=O)C(CO)c1ccccc1)C2 (some centres not stated) [Ipratropium Br] (60.1563 µM),0.508
5,O=C(O)/C=C/c1ccc(Cn2ccnc2)cc1 [Ozagrel] (87.6221 µM),0.471
6,O=S(=O)(c1cccc2cnccc12)N1CCCNCC1 (54.8998 µM),0.529
7,CC(C)NCC(O)COc1ccc(CCOCC2CC2)cc1 (configuration not stated) [Betaxolol HCl] (65.054 µM),0.525
